Measured potencies and affinities stand elsewhere. The source made the active and inactive calls.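 How the source made its calls, unless noted: active means earlier screen potentiator hit that boosts the TRPC4 ion channel at some dose, with a dose response; inactive means no potentiation, no dose response, or not a prior hit.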
These compounds were tested against Short transient receptor potential channel 4 (Mus musculus) (UniProt Q9QUQ5) (assay: TRPC4 positive allosteric modulators, dose response, cell-based, HEK293 TRPC4/mu-opioid, Fluo-4 calcium, EC20 DAMGO (AID 434941;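 further: calcium entry triggered by an EC20 dose of DAMGO at the co-expressed mu-opioid receptor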)). Conditions: HEK293 TRPC4/mu-opioid cells, Fluo-4 calcium fluorescence; series mostly up to 20 µM.
Short transient receptor potential channel 4 (Mus musculus), sequence (Q9QUQ5 whole entry, looked up): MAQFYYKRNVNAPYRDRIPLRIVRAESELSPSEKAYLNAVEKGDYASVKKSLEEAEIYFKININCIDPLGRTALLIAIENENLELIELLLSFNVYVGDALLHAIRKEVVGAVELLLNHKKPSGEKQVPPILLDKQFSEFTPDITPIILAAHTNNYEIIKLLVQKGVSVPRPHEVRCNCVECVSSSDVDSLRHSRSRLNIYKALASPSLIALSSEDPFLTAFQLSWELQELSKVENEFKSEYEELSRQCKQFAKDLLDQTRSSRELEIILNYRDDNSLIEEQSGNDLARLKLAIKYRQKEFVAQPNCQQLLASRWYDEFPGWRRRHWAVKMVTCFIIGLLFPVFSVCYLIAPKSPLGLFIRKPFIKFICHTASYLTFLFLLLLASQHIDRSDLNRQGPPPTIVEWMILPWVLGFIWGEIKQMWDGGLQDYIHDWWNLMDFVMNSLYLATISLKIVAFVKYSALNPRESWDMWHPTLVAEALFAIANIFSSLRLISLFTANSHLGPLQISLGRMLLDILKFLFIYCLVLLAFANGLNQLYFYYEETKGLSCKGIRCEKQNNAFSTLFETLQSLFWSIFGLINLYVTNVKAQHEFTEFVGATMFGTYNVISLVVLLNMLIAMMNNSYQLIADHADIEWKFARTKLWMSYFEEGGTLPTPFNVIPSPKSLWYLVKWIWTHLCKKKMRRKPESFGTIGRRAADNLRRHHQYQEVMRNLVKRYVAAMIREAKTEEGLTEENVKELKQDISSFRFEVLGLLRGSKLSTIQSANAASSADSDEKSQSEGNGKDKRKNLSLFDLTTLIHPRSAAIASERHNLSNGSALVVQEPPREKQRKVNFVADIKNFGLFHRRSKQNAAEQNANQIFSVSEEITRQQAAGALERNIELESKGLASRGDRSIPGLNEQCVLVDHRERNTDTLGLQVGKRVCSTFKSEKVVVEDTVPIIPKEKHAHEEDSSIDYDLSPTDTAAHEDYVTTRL

outcome, inactive:
CN1CCC(CNC(=O)Nc2ccccc2)(c2ccccc2)CC1
Cc1ccc(C)c(OCCCCCn2ccnc2)c1
CN(C)C(CNC(=O)c1ccc2ccccc2n1)c1ccccc1 (stereo not given)
CCn1cc(CN2CCC(n3nccc3NC(=O)CCOc3ccccc3)CC2)cn1
CCOC(=O)C1(CCOc2ccccc2)CCN(Cc2cnc(C)s2)CC1
CCN1CCN(c2ccc(S(=O)(=O)N3CCOCC3)cc2NC(=O)C(C)Oc2cccc(Cl)c2)CC1 (stereo not given)
CN(CCc1nc2ccc(Cl)cc2[nH]1)Cc1nc(CC2CC2)no1
COc1ccccc1CCC(=O)Nc1cc(S(=O)(=O)N2CCCCC2)ccc1N1CCN(C)CC1
CCCCC(=O)NNC(=S)NC(=O)c1ccc(C)cc1
Cc1ccc(C2N(c3ccc(Cl)c(Cl)c3)C(=O)C3CCCN32)o1 (stereo not given)
COc1ccccc1N1CCN(C(c2cccs2)C(C)NC(=O)c2cccs2)CC1 (stereo not given)
O=C(Nc1nnc(-c2ccccc2Cl)o1)c1nc2ccccc2s1
CCOC(=O)C1(CC2CCCCO2)CCN(Cc2c(C)cc(C)cc2-n2cccn2)CC1 (stereo not given)
Cc1ccccc1OCC(=O)NNC(=S)NC(=O)c1ccco1
Cc1ccc(C2(O)CN(c3ccccc3C)C3=[N+]2CCS3)cc1 (stereo not given)
Cc1ccccc1C(=O)NNC(=S)NC(=O)c1ccccc1
Cc1ccc(C(=O)NC(=S)NNC(=O)c2ccccc2)cc1
Fc1ccc(-c2nnc(CN3CCN(c4ncc(C(F)(F)F)cc4Cl)CC3)o2)cc1
CNCCCOc1ccc2c(c1)CCC2
CCN(CCCNS(=O)(=O)c1cc(-c2cc(C)no2)ccc1C)Cc1ccccc1
CCOC(=O)c1oc2ccc(OC)cc2c1NC(=O)CN1CCN(C)CC1
COc1ccc(C(CNC(=O)c2cc(SC)ccc2Cl)N(C)C)cc1 (stereo not given)
O=C(NCCc1ccccn1)C(F)(F)C(F)(F)C(F)(F)C(F)(F)C(F)(F)C(F)F
CCCCCSc1nnc2c(n1)OC(c1cccn1C)N(C(C)=O)c1ccccc1-2 (stereo not given)
COc1ccc(-c2cc(C#N)nc(N3CCNCC3)n2)cc1
Cc1ccccc1NC(=S)NCCc1ccccn1
Cn1c(CN2CCN(c3cccc(Cl)c3)CC2)nc2ccccc21
O=C(Cn1c(-c2ccccc2)c[n+]2ccsc12)c1ccc(Br)cc1
CCn1c(N2CCN(Cc3ccc([N+](=O)[O-])cc3)CC2)nc2ccccc21
CN(C)C(CNC(=S)Nc1ccc(F)cc1)c1cccnc1 (stereo not given)
COc1ccc(C(=O)NC(=S)NNC(=O)c2c(-c3ccccc3)noc2C)cc1OC
CC1CC(C)CN(CCCNC(=O)COc2cc(=O)n(C)c3ccccc23)C1 (stereo not given)
CN(C)CCCN(C(=O)c1ccc(C(=O)c2ccccc2)cc1)c1nc2ccc(F)cc2s1
CCCCN(CC)CCNC(=O)c1cc2cc3ccc(Cl)cc3nc2o1
COc1ccc(C(=O)NC(=S)NNC(=O)CCc2ccccc2)cc1
CCN(CC)CCSc1nc2ccc(OC)cc2[nH]1
Cc1ccc(C)c(OCCCCn2ccnc2)c1
Cc1nc(/N=C(\N)NC(=O)NC2CCCCC2)nc2ccccc12
COC(=O)[C@@]1(Cc2ccc(F)cc2)[C@H]2c3cc(C(=O)N(C)C)n(CCc4ccccn4)c3C[C@H]2CN1C(=O)c1ccccc1
O=C(CNS(=O)(=O)c1ccc2ccccc2c1)NCCc1ccccn1

What follows are compounds tested against Short transient receptor potential channel 4 (Mus musculus) (UniProt Q9QUQ5) (assay: mouse TRPC4 channel inhibitors, dose response, cell-based, HEK293 TRPC4/mu-opioid, Fluo-4 calcium (AID 434942;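 active means primary screen inhibitor hit that blocks the TRPC4 channel at some tested dose, yielding a dose curve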)). Conditions: HEK293 TRPC4/mu-opioid cells, DAMGO-evoked Fluo-4 calcium ratio; series mostly up to 20 µM.

outcome, inactive:
CN1CCC(CNC(=O)Nc2ccccc2)(c2ccccc2)CC1
Cc1ccc(C)c(OCCCCCn2ccnc2)c1
CN(C)C(CNC(=O)c1ccc2ccccc2n1)c1ccccc1 (stereo not given)
CCn1cc(CN2CCC(n3nccc3NC(=O)CCOc3ccccc3)CC2)cn1
CCOC(=O)C1(CCOc2ccccc2)CCN(Cc2cnc(C)s2)CC1
CCN1CCN(c2ccc(S(=O)(=O)N3CCOCC3)cc2NC(=O)C(C)Oc2cccc(Cl)c2)CC1 (stereo not given)
CN(CCc1nc2ccc(Cl)cc2[nH]1)Cc1nc(CC2CC2)no1
COc1ccccc1CCC(=O)Nc1cc(S(=O)(=O)N2CCCCC2)ccc1N1CCN(C)CC1
CCCCC(=O)NNC(=S)NC(=O)c1ccc(C)cc1
Cc1ccc(C2N(c3ccc(Cl)c(Cl)c3)C(=O)C3CCCN32)o1 (stereo not given)
COc1ccccc1N1CCN(C(c2cccs2)C(C)NC(=O)c2cccs2)CC1 (stereo not given)
O=C(Nc1nnc(-c2ccccc2Cl)o1)c1nc2ccccc2s1
CCOC(=O)C1(CC2CCCCO2)CCN(Cc2c(C)cc(C)cc2-n2cccn2)CC1 (stereo not given)
Cc1ccccc1OCC(=O)NNC(=S)NC(=O)c1ccco1
Cc1ccc(C2(O)CN(c3ccccc3C)C3=[N+]2CCS3)cc1 (stereo not given)
Cc1ccccc1C(=O)NNC(=S)NC(=O)c1ccccc1
Cc1ccc(C(=O)NC(=S)NNC(=O)c2ccccc2)cc1
Fc1ccc(-c2nnc(CN3CCN(c4ncc(C(F)(F)F)cc4Cl)CC3)o2)cc1
CNCCCOc1ccc2c(c1)CCC2
CCN(CCCNS(=O)(=O)c1cc(-c2cc(C)no2)ccc1C)Cc1ccccc1
CCOC(=O)c1oc2ccc(OC)cc2c1NC(=O)CN1CCN(C)CC1
COc1ccc(C(CNC(=O)c2cc(SC)ccc2Cl)N(C)C)cc1 (stereo not given)
O=C(NCCc1ccccn1)C(F)(F)C(F)(F)C(F)(F)C(F)(F)C(F)(F)C(F)F
CCCCCSc1nnc2c(n1)OC(c1cccn1C)N(C(C)=O)c1ccccc1-2 (stereo not given)
COc1ccc(-c2cc(C#N)nc(N3CCNCC3)n2)cc1
Cc1ccccc1NC(=S)NCCc1ccccn1
Cn1c(CN2CCN(c3cccc(Cl)c3)CC2)nc2ccccc21
O=C(Cn1c(-c2ccccc2)c[n+]2ccsc12)c1ccc(Br)cc1
CCn1c(N2CCN(Cc3ccc([N+](=O)[O-])cc3)CC2)nc2ccccc21
CN(C)C(CNC(=S)Nc1ccc(F)cc1)c1cccnc1 (stereo not given)
COc1ccc(C(=O)NC(=S)NNC(=O)c2c(-c3ccccc3)noc2C)cc1OC
CC1CC(C)CN(CCCNC(=O)COc2cc(=O)n(C)c3ccccc23)C1 (stereo not given)
CN(C)CCCN(C(=O)c1ccc(C(=O)c2ccccc2)cc1)c1nc2ccc(F)cc2s1
CCCCN(CC)CCNC(=O)c1cc2cc3ccc(Cl)cc3nc2o1
COc1ccc(C(=O)NC(=S)NNC(=O)CCc2ccccc2)cc1
CCN(CC)CCSc1nc2ccc(OC)cc2[nH]1
Cc1ccc(C)c(OCCCCn2ccnc2)c1
Cc1nc(/N=C(\N)NC(=O)NC2CCCCC2)nc2ccccc12
COC(=O)[C@@]1(Cc2ccc(F)cc2)[C@H]2c3cc(C(=O)N(C)C)n(CCc4ccccn4)c3C[C@H]2CN1C(=O)c1ccccc1
O=C(CNS(=O)(=O)c1ccc2ccccc2c1)NCCc1ccccn1
